Data: ChEMBL document CHEMBL3433997, “St. Jude Leishmania screening dataset” (2016)

What was measured:
Assay type in all cases: functional
[1] = molecular target: Solute carrier family 2, facilitated glucose transporter member 1 (Homo sapiens) (UniProt P11166); assay: ST_JUDE_LEISH: Cytotoxicity at 2uM final concentration against transgenic Leishmania Mexicana promastigotes LmGLUT1 that are glucose transport deficient and complemented with the human glucose transporter GLUT1. Activity is measured by DNA content using SYBR green in vitro
[2] = molecular target: Hexose transporter 1 (Plasmodium falciparum) (UniProt O97467); assay: ST_JUDE_LEISH: Cytotoxicity at 2uM final concentration against transgenic Leishmania Mexicana promastigotes LmPfHT that are glucose transport deficient and complemented with the Plasmodium falciparum hexose transporter. Activity is measured by DNA content using SYBR green in vitro
[3] = molecular target: Glucose transporter (Leishmania mexicana) (UniProt O61059); assay: ST_JUDE_LEISH: Cytotoxicity at 2uM final concentration against transgenic Leishmania Mexicana promastigotes LmGT2 that are glucose transport deficient and complemented with the L. Mexicana glucose transporter 2. Activity is measured by DNA content using SYBR green in vitro

Chain of Solute carrier family 2, facilitated glucose transporter member 1 (Homo sapiens) (P11166 whole entry): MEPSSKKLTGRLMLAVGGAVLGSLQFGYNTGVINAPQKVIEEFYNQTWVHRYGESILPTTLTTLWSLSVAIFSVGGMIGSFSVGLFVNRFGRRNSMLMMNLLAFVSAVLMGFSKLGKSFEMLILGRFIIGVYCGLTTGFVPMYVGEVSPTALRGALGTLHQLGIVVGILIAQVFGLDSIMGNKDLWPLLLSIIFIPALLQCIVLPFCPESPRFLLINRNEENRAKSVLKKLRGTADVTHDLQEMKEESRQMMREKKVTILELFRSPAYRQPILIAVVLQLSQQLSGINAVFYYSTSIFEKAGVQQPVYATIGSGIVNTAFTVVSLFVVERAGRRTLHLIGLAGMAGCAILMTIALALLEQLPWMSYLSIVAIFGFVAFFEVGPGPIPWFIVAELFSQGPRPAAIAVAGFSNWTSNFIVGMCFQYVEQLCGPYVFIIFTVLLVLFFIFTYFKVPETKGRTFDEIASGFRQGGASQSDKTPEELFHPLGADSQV

Compound	inhibition [1] [%]	inhibition [2] [%]	inhibition [3] [%]
CCC(=O)N(c1ccccc1)C1CCN(CCCC(NC(=O)c2cc(C(F)(F)F)cc(C(F)(F)F)c2)c2ccc(Cl)c(Cl)c2)CC1 (stereo unspecified)	8.75	5.36	6.09
CO/C(=C\C=C\c1cc2cc(Cl)c(Cl)cc2[nH]1)C(=O)NCCCN1CCN(C2CCCCC2)CC1	8.66	5.7	2.31
O=C(N/C=N/c1cc([N+](=O)[O-])c(-c2cccnc2)n1-c1ccc(O)cc1)c1ccccc1	-0.13	-1.73	-1.68
CC1CN(c2cc(=O)n(Cc3ccc(NC(=O)Nc4ccc(-c5ccccc5)cc4)cc3)cn2)CC(C)N1 (stereo unspecified)	1.33	1.47	-0.75
O=C(Nc1ccc(Cl)cc1C(=O)Nc1cccc(F)c1)c1ccc([N+](=O)[O-])cc1	0.5	0.92	1.58
COc1ccc(NC(=O)Nc2ccc(-c3ccccc3)cc2Cl)cc1N1CCN(C)CC1	12	11.8	3.58
O=C(NCc1ccc(Cl)c(Cl)c1)c1ccc(-c2nc3ccc(Cl)cc3[nH]2)cc1	4.45	9.23	3.4
CC1CCN(C(=O)[C@H](Cc2c[nH]c3ccccc23)NS(=O)(=O)c2ccc(Cl)cc2)CC1	1.32	2.42	13.7
CCC(C)NS(=O)(=O)c1ccc2nc(Nc3ccc(C)c(Cl)c3)n([C@H](C)C(C)(C)C)c2c1 (stereo partly specified)	2.63	2.57	0.57
Cc1cc(Nc2ccc3c(c2)CCC3)n2ncnc2n1	0.63	0.55	0.55
COc1ccc(OC)c(-c2ccc(O)c(CNCC(C)c3ccccc3)c2)c1 (stereo unspecified)	-0.66	-0.62	-1.24
Cc1cc(C)c(C)c(OCCCON2C(=N)N=C(N)NC2(C)C)c1C	1.55	-0.22	2.17
Cc1cc(-c2ccc(NC(=O)Nc3ccc4nccc(N5CCN(C)CC5)c4c3)cc2C)cc(C)n1	7.15	5.84	8.51
COc1cc(-c2nc(C(C)(C)CN)[nH]c2-c2ccncc2)ccc1Br	7.38	11.3	4.8
CC(=O)Nc1ccc(C#Cc2ccc(-c3c(C)[nH]c(C)c(Cl)c3=O)cc2)cc1	1.3	0.64	1.24
COc1ccc(NC(=O)Nc2ccc(-c3ccncc3)c(Cl)c2)cc1N1CCN(C)CC1	-1.37	-0.91	-2.2

Compound	inhibition [1] [%]	inhibition [2] [%]	inhibition [3] [%]
Cc1noc(-c2ccc(NC[C@@H](C)NC[C@H](O)c3cccc(Cl)c3)cc2)n1	3.79	3.1	4.26
FC(F)(F)c1ccc2[nH]c(-c3ccc(-c4ccc(CN5CCN(c6ccncc6)CC5)cc4)s3)nc2c1	1.51	-1.36	-2.12
Cc1ccc(C)c2c1[nH]c1ccc(C3=NCCN3)cc12	0.89	1.39	1.4
CN1CCc2ccc(NC(=O)Nc3cccc([N+](=O)[O-])c3)cc2C1	1.58	0.7	1.63
CCOc1cc(C(=O)NC2CC(C)(C)NC(C)(C)C2)ccc1-c1cc2cc(Cl)c(Cl)cc2[nH]1	-1.95	-1.26	-0.02
O[C@H]1[C@H](OCc2ccc(-c3ccccc3)cc2)CC[C@@H]1N1CCCCC1	0.73	1.54	8.6
COc1ccc(-c2cc(C(=O)Nc3ccc(CCCN(C)Cc4ccc(OC)c(OC)c4)cc3)c3ccccc3n2)cc1	13.6	2.41	1.44
Cc1noc(C)c1-c1cccc(CNCc2ccc(-c3cccc(-c4nc5ccccc5[nH]4)c3)cc2)c1	-0.68	-1.65	-4.01
OC(c1ccc(Cl)cc1)(c1ccc(Cl)cc1)C(c1ccc(Cl)cc1)n1ccnc1 (stereo unspecified)	8.37	4.21	2.69
C=CCn1c(=N)c(C(=O)NC2CCCCC2)cc2c(=O)n3cccc(C)c3nc21	11.3	15.2	4.5
CCOc1cc(C(=O)NC2CC(C)(C)NC(C)(C)C2)ccc1-c1nc2cc(Cl)ccc2[nH]1	1.25	1.71	1.1
COc1ccc2nc(-c3ccccc3)cc(N/N=C/c3ccc([N+](=O)[O-])cc3)c2c1	6.36	6.3	2.43
CN(C)CCNCc1cccc(-c2ccc3c(Nc4ccc(F)cc4Cl)ccnc3c2)c1	3.59	3.29	5.03
COc1c(C(=O)NC2CCN(Cc3ccccc3)C2)cnc2ccccc12 (stereo unspecified)	11.8	9.19	8.95
O=C(Cc1ccc(Cl)cc1)NC1CCN(c2ccnc3cc(Cl)ccc23)C1 (stereo unspecified)	-0.91	0.24	0.26
c1ccc2c(CNc3ccnc(NCc4cccc5ccccc45)n3)cccc2c1	9.83	5.69	7
